{"source": "PubChem BioAssay (EPA / NIEHS)", "note": "The source made the active and inactive calls. The calls were made as follows: active = hit-call score of the fitted dose curve at least 0.9, where 1 is the maximum; inactive = score below 0.9.", "data": [{"test": "Tanguay_ZF_120hpf_TCHR: Oregon State University Tanguay Lab 120 Hour Post-fertilization zebrafish Assay for Touch Responsive (AID 2284403)", "description": "Tanguay_ZF_120hpf is a whole embryo, multiplexed endpoint assay using zebrafish larvae exposed for 120 hours post fertilization on a 96-well plate.Tanguay_ZF_120hpf_TCHR is one of one assay component(s) measured or calculated from the Tanguay_ZF_120hpf assay. It is designed to make measurements of zebrafish development as detected with brightfield microscopy of developing zebrafish embryos.Data from the assay component Tanguay_ZF_120hpf_TCHR was analyzed into 1 assay endpoints. This assay endpoint, Tanguay_ZF_120hpf_TCHR, was analyzed in the positive analysis fitting direction relative to DMSO as the negative control and baseline of activity. Using a type of morphology reporter, gain-of-signal activity can be used to understand changes in developmentals as they relate to the whole embryo. To generalize the intended target to other relatable targets, this assay endpoint is annotated to the zebrafish development intended target family, where the subfamily is embryonic functional response.\nZebrafish husbandry: Tropical 5D wild-type adult zebrafish were housed in at an approximate density of 1000 per 100 gallon tank at the Sinnhuber Aquatic Research Laboratory, Oregon State University, Corvallis, OR. Each tank was kept at standard laboratory conditions of 28C on a 14-h light/10-h dark photoperiod in fish water consisting of reverse osmosis water supplemented with a commercially available salt (Instant Ocean). Spawning funnels were placed into the tanks the night prior, and embryos were collected and staged. To increase bioavailability, the chorion was enzymatically removed using pronase (63.6mg/ml, >/= 3.5U/mg, Sigma-Aldrich: P5147) at 4 hours post fertilization (hpf) using a custom automated dechorionator.Chemical exposures: Six hpf dechorionated embryos were placed 1 embryo per well in a 96-well plate prefilled with 90 ul of EM using automated embryo placement systems (AEPS). Ten microliters of each row of dilution plate 2 was added to 2 exposure plates. The final DMSO concentration used was 0.64% (vol/vol). Thirty-two embryos were also exposed to 5uM trimethyltin chloride (positive control). Plates were sealed to prevent evaporation and foil covered to reduce light exposure and kept in a 28C incubator. Embryos were statically exposed until 120 hpf. At 24 hpf, embryos were assessed for photomotor response using a custom photomotor response analysis tool (PRAT) and for developmental toxicity endpoints (MO24: mortality at 24 hpf, DP: developmental progression, SM: spontaneous movement, and NC: notochord distortion). At 120 hpf, locomotor activity was measured using Viewpoint Zebralab and assessed for 13 endpoints. Zebrafish acquisition and analysis program (ZAAP), a custom program designed to inventory, acquire, and manage zebrafish data, was used to collect developmental endpoints as either present or absent (i.e., binary responses were recorded). If mortality occurred for an embryo (at either 24 or 120 hpf), the non-mortality endpoints were not measured.", "values": [{"smiles": "O=C(O)C(F)(F)OC(F)(F)C(F)(F)OC(F)(F)F", "outcome": "inactive"}, {"smiles": "OCC(F)(F)OC(F)(F)C(F)(F)OC(F)(F)C(F)(F)OC(F)(F)F", "outcome": "inactive"}, {"smiles": "O=C(O)C(F)(OC(F)(F)C(F)(F)C(F)(F)F)C(F)(F)F", "note": "(centres undefined)", "outcome": "inactive"}, {"smiles": "C=CC(=O)OCC(F)(F)C(F)F", "outcome": "inactive"}, {"smiles": "O=S(=O)(F)C(F)(F)C(F)(F)C(F)(F)C(F)(F)C(F)(F)C(F)(F)C(F)(F)C(F)(F)F", "outcome": "inactive"}, {"smiles": "O=C(O)C(F)(F)OC(F)(F)C(F)(F)OC(F)(F)C(=O)O", "outcome": "inactive"}, {"smiles": "NC(=O)C(F)(F)C(F)(F)F", "outcome": "inactive"}, {"smiles": "FC(F)(F)C(F)(C(F)(F)F)C(F)(F)C(F)(F)CC1CO1", "note": "(centres undefined)", "outcome": "inactive"}, {"smiles": "OCC(F)(F)OC(F)(F)C(F)(F)OC(F)(F)CO", "outcome": "inactive"}, {"smiles": "CC(O)C(F)(F)C(F)(F)F", "note": "(centres undefined)", "outcome": "inactive"}, {"smiles": "OCC(F)(F)OC(F)(F)C(F)(F)OC(F)(F)C(F)(F)OC(F)(F)CO", "outcome": "inactive"}, {"smiles": "O=C(O)C(F)(F)C(F)(F)C(=O)O", "outcome": "inactive"}, {"smiles": "O=C(O)C=CC(F)(C(F)(F)F)C(F)(F)F", "outcome": "inactive"}, {"smiles": "COC(=O)C(F)(F)C(F)(F)OC(F)(C(F)(F)F)C(F)(F)OC(F)=C(F)F", "note": "(centres undefined)", "outcome": "inactive"}]}]}
